“And” between values parts separate entries of the source, which are not always exact repeats. Equal values may be shown once. About 350 (0.48%) of roughly 73,000 compounds were called active. Not shown: some 17% with an inconclusive outcome. The call rests on the fitted dose curve; in most records, active means well fitted activation curve with a large enough effect in the main read-out, with a control signal flat (not every such curve was filed as active); inconclusive means small, poorly fitted or top-dose-only effect, or a change in a side signal; inactive means no such curve, though single readings can be large or run the other way; reference of the percent scale not stated here. This excerpt belongs to a sample that is enriched for actives.

Assay [1] is described as follows: qHTS Assay for Agonists of the Thyroid Stimulating Hormone Receptor.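 Further: the control signal comes from parental cells without the receptor.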 The conditions noted are these: HEK293-CNG-TSHR cells, membrane potential dye, cAMP; measured here: parental cells max response. The gist of the method: (§1)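 HEK 293 cells stably expressing TSHR and a modified CNG channel, with CNG-only parental cells as counterscreen, were preloaded 60 min at room temperature with membrane potential dye containing 100 uM RO 20-1724. Compound exposure was 30 min, and depolarization was read as fluorescence at 590 nm.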

Assay [2] addresses Thyrotropin receptor (Homo sapiens) (UniProt P16473). The assay is described as above. The conditions noted are these: HEK293-CNG-TSHR cells (CNG channel as cAMP sensor), membrane potential dye, cAMP; series mostly up to 57.1 µM. Summed up: as §1
Potency means the concentration at half of the fitted maximal effect.

Chain of Thyrotropin receptor (Homo sapiens) (P16473 whole entry, looked up): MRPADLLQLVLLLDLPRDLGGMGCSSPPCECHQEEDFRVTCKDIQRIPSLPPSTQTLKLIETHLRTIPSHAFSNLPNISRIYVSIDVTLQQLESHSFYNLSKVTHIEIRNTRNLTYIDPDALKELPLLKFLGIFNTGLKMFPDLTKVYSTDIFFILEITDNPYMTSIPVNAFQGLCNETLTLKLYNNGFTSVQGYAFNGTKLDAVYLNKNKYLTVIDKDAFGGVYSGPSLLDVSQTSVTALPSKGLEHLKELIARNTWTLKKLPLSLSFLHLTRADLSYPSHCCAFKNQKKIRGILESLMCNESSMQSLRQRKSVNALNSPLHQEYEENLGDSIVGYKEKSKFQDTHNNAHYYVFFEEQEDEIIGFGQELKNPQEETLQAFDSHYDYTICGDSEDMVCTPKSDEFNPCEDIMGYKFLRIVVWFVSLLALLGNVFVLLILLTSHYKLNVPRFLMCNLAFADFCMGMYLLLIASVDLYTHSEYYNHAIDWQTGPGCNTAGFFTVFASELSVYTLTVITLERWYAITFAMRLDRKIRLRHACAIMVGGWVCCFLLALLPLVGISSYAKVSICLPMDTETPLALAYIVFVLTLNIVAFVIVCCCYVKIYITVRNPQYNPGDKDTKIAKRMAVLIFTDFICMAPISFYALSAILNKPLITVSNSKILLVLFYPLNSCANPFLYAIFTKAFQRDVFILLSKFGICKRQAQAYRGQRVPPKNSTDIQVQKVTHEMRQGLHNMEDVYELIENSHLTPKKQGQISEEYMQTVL

As to `CCN(CC)CCCCn1c(-c2ccccc2)nc2c(N3CCOCC3)nc(C)nc21`, in assay [1], the activation worked out at 25%. In assay [2], the Potency result was “inactive”.
As for `CN1CCC(CNC(=O)c2ccc(-n3c(=O)c(=O)[nH]c4ccccc43)cc2)CC1`, the activation in assay [1] worked out at -0.798%. The Potency entry in assay [2] was “inactive”.
For `COC(=O)[C@@]1(Cc2ccc(F)cc2)[C@H]2c3cc(C(=O)N4CCCC4)n(C[C@H](O)CO)c3C[C@H]2CN1C(=O)c1ccccc1`, in that order: 12.9% and “inactive”.
Regarding `O=C(COc1cccc(-n2cnnn2)c1)NCCC1=CCCCC1`, in assay [1], the activation was -0.416%. For the same compound, the Potency entry in assay [2] was “inactive”.
Consider `C=C(C)COc1ccc(-c2n[nH]c(C)c2-c2ccccc2OC)c(O)c1`, for which the activation in assay [1] is 8.35%. Also, the Potency in assay [2] is 31.6 µM (active).
For `O=C(OCC(COC(=O)c1ccccc1)(COC(=O)c1ccccc1)COC(=O)c1ccccc1)c1ccccc1`, in that order: 20% and “inactive”.
For `COc1ccc(OC)c(NC(=O)CSc2nc(N)c(-c3ccccc3)c(=O)[nH]2)c1`, in that order: 9.04% and 25.1 µM (active).
Regarding `Cc1ccccc1NC(=O)NCc1ccco1`, the activation in assay [1] was 1.97%. In addition, in assay [2], the Potency result is “inactive”.
Take `CC(c1ccccc1)n1c(NCCCn2ccnc2)nc2c1c(=O)[nH]c(=O)n2C` (stereo not drawn): the activation in assay [1] came to 2.43%. The Potency result in assay [2] is “inactive”.
For the compound `COC(=O)[C@@H]1CC[C@H](C)[C@@H](c2ccc(C)cc2)N1C(=O)c1ccc(/C=N\O[C@@H](C)c2cn([C@H](CO)Cc3ccccc3)nn2)cc1`, the activation in assay [1] was 9.66% and 5.24%; in assay [2] it was 0.181% [at 11.4 µM] (inactive) and 4.03% [at 11.4 µM] (inactive).
Consider `O=C1OCCC=C1[C@@H](O)CCc1ccccc1`, for which the activation in assay [1] was -4.2%; in assay [2], 5.01% [at 11.4 µM] (inactive).
On to `CC(C)(C)c1ccc(C(=O)NCCC(=O)NCc2ccco2)cc1`, for which the activation in assay [1] was -0.34%. Besides, in assay [2], the Potency result was “inactive”.
In the same order, the values of `Cc1ccc(C(=O)Nc2nnc(-c3ccncc3)s2)o1` are -13.3% and “inactive”.
Consider `Nc1ccccc1N`, for which the activation in assay [1] was -14.7%. In addition, the Potency entry in assay [2] is “inactive”.
Consider `CC1(C)OC(C(O)(c2ccccc2)c2ccccc2)C(C(O)(c2ccccc2)c2ccccc2)O1` (stereo not drawn), for which the activation in assay [1] is 25.8%; in assay [2] it was 15.4% [at 11.4 µM] (inactive).
With `O=C(O)CS(=O)c1ccc2c3c(cccc13)C(=O)c1ccccc1-2` (stereo not drawn), the activation in assay [1] is -9.79%; in assay [2], -5.26% [at 11.4 µM] (inactive).
Turning to `OC(CCl)CCl`, the activation in assay [1] was 12.9%. Moreover, the Potency result in assay [2] is “inactive”.
In the case of `COc1cccc(N2CCN(C3CC(=O)N(c4ccc(Cl)cc4)C3=O)CC2)c1` (stereo not drawn), the activation was -14.4% in assay [1] and -19.1% [at 11.4 µM] (inactive) in assay [2].
As to `CCc1cc(=O)oc2cc(C)cc(OC(C)C(=O)O)c12` (stereo not drawn), the activation in assay [1] amounted to 10.3%. The Potency entry in assay [2] is “inactive”.
In the same order, the values of `Cc1occc1C(=O)N1CCCc2ccccc21` are 23.6% and “inactive”.
For `Cc1cccc(C(=O)O)c1`, in that order: 12.6% and “inactive”.
For `O=C(O)CCC(=O)NCc1ccc2[nH]c3c(c2c1)CCCC3`, in that order: -0.484% and “inactive”.
On to `O=C(Nc1ncccn1)c1cccs1`, for which the activation in assay [1] is 2.1%. The Potency entry in assay [2] was “inactive”.
For `CC(=O)OCC(=O)[C@@]1(O)CC[C@@H]2[C@H]3CCC4=CC(=O)C=C[C@]4(C)[C@]3(F)[C@@H](O)C[C@@]21C`, in that order: -1.34% and “inactive”.
In the same order, the values of `CCCS(=O)(=O)N1CCCC(C(=O)NCc2ccco2)C1` (stereo not drawn) are 10.5% and “inactive”.
Consider `CCOc1ccccc1C1NC(=O)NC(C)=C1C(=O)OCc1ccco1` (stereo not drawn), for which, in assay [1], the activation amounted to 0.325%. The Potency entry in assay [2] is “inactive”.
Take `Cn1c(=O)[nH]c(=O)c2c1nc(NCCCn1ccnc1)n2Cc1cccc(Br)c1`: the activation in assay [1] came to 20.4%. Moreover, the Potency in assay [2] was 20 µM (active).
For `Cc1ccc(S(=O)(=O)N2CCCC2C(=O)NCc2ccco2)cc1` (stereo not drawn), in that order: -0.0422% and 12.6 µM (active).
For `Cc1cc(N=CC2=C(O)CCCC2=O)no1`, in that order: 5.56% and “inactive”.
With `COCc1cc(C)nc(Nc2cc(C)ccc2C)c1C#N`, the activation in assay [1] was 18.4%. Further, the Potency entry in assay [2] is “inactive”.
In the same order, the values of `Cn1c(=O)n(C)c2cc(CNc3ccc(N4CCOCC4)c(C(=O)O)c3)ccc21` are 3.63% and “inactive”.
For `COc1ccc2oc(=O)c(C(=O)N3CCCc4ccccc43)cc2c1`, in that order: -9.12% and “inactive”.
For the compound `CCc1ccccc1N(CC(=O)NCCSCc1ccco1)S(C)(=O)=O`, the activation is 6.61% in assay [1] and 16.8% [at 11.4 µM] (inactive) in assay [2].
For `CC1CN(c2cc(=O)n(Cc3ccc(F)cc3)c(=O)[nH]2)CC(C)O1` (stereo not drawn), the activation in assay [1] turned out to be 3.44%. Moreover, the Potency entry in assay [2] was “inactive”.
As for `COC(=O)[C@@]1(Cc2ccc(F)cc2)[C@H]2c3cc(C(=O)N(C)C)n(CCc4c[nH]c5ccc(OC)cc45)c3C[C@H]2CN1C(=O)c1ccccc1`, the activation in assay [1] was 3.36%. Also, in assay [2], the Potency entry was “inactive”.
As for `C=C(C)COc1ccc(-c2n[nH]c(C)c2-c2ccccc2)c(O)c1`, the activation in assay [1] is 17.3%. The Potency entry in assay [2] is “inactive”.
In the same order, the values of `COC(=O)[C@@]1(C)C=C[C@@H](Cc2ccccc2)N1C(C)=O` are 15.2% and “inactive”.
In the same order, the values of `CCc1ccc(-c2nnn(Cc3nn[nH]n3)n2)cc1` are 16% and “inactive”.
In the same order, the values of `CCOC(=O)c1cnc(-n2nc(C)cc2C)nc1Nc1cccc(C(C)=O)c1` are 16.9% and “inactive”.
With `C=CCn1cnc2scc(-c3ccccc3)c2c1=O`, in assay [1], the activation was -2.42%. Besides, the Potency entry in assay [2] is “inactive”.
With `COc1ncc2nc(-c3ccc(Cl)cc3)c(=O)n(C)c2n1`, the activation in assay [1] is 6.5%. The Potency result in assay [2] was “inactive”.
As for `Cc1ccc2oc(=O)ccc2c1`, the activation in assay [1] came to 1.36%. Also, the Potency entry in assay [2] was “inactive”.
For `C=CCOC(=O)COCCC(C)C`, in that order: 1.07% and “inactive”.
In the same order, the values of `Cc1ccc2oc(=O)c3cnn(CC(=O)N4CCN(c5ccccn5)CC4)c3c2c1` are 4.94% and “inactive”.
Regarding `COC(=O)CSC1=C(C#N)C(c2ccccc2OC)C(C(=O)OC)C(=O)N1` (stereo not drawn), the values for the activation in assay [1] and in assay [2] were -3.31% and -3.47% [at 11.4 µM] (inactive), respectively.
`Cc1cccc(Br)c1`: the activation in assay [1] was 15%. For the same compound, in assay [2], the Potency result was “inactive”.
On to `CCCNC(=O)OC[C@@H]1O[C@H](c2ccccc2)C=C[C@@H]1Oc1ccc(OC)cc1`, for which the figures for the activation in assay [1] and in assay [2] were 1.38% and 1.94% [at 11.4 µM] (inactive), respectively.
In the same order, the values of `CO[C@H]1COC(=O)[C@@H](OCc2ccccc2)/C=C\[C@H](C)[C@@H](OC)COC(=O)[C@H](OCc2ccccc2)/C=C\[C@@H]1C` are -2.98% and -1.59% [at 11.4 µM] (inactive).
Consider `CNC(=O)C1(C)C=CC2(CCCCC2)N1C(C)=O` (stereo not drawn), for which the activation in assay [1] was 9.38%. In assay [2], the Potency result is “inactive”.
Take `Cc1cc(NS(=O)(=O)c2ccccc2)no1`: the activation in assay [1] was 1.38%. Also, the Potency entry in assay [2] was “inactive”.
For `O=C(CC(Cc1ccccc1)C(=O)O)NCCc1ccc2c(c1)OCO2` (stereo not drawn), in that order: 9.45% and “inactive”.
On to `COc1cc(Cl)c(S(=O)(=O)n2cnc(C)c2)cc1Cl`, for which the activation is 12.1% in assay [1] and 13.5% [at 11.4 µM] (inactive) in assay [2].
For the compound `O=C(O)c1nccnc1C(=O)Nc1ccc(Br)cn1`, in assay [1], the activation was 3.73%. In addition, the Potency result in assay [2] was “inactive”.
In the same order, the values of `COCCCNC(=O)COc1cc(C)c(Cl)c(C)c1` are 3.68% and “inactive”.

Values taken from PubChem BioAssay AID926 (National Center for Advancing Translational Sciences (NCATS), 2007).
